What all share (assay): NCI-60 one-dose screen, 48 h (100 = growth as untreated, 0 = no growth, -100 = all killed)
In assay [1] the test system is SK-MEL-2 melanoma. The note with it: 10 µM unless noted.
In assay [2] the test system is EKVX NSCLC. Particulars: 10 µM unless noted.
The test system of assay [3] is SN12C renal. Particulars: 10 µM unless noted.
Assay [4] relates to UO-31 renal. Particulars: 10 µM unless noted.
The test system of assay [5] is TK-10 renal. Particulars: 10 µM unless noted.
Assay [6] concerns A498 renal. The note with it: 10 µM unless noted.
Assay [7] relates to CCRF-CEM leukemia. The note with it: 10 µM unless noted.
Assay [8] has as its system MOLT-4 leukemia. The note with it: 10 µM unless noted.
The test system of assay [9] is SR leukemia. The note with it: 10 µM unless noted.
The subject of assay [10] is RPMI-8226 leukemia. The note with it: 10 µM unless noted.
Assay [11] relates to OVCAR-8 ovarian. The note with it: 10 µM unless noted.
Assay [12] relates to OVCAR-5 ovarian. The note with it: 10 µM unless noted.
For assay [13], the system named is SK-OV-3 ovarian. The note with it: 10 µM unless noted.
For assay [14], the system named is IGROV1 ovarian. Particulars: 10 µM unless noted.
Assay [15] has as its system OVCAR-3 ovarian. The note with it: 10 µM unless noted.
In assay [16] the test system is HS 578T breast. Particulars: 10 µM unless noted.
The test system of assay [17] is NCI/ADR-RES ovarian. Particulars: 10 µM unless noted.
Assay [18] concerns ACHN renal. The note with it: 10 µM unless noted.
Assay [19] deals with CAKI-1 renal. The note with it: 10 µM unless noted.
Assay [20] deals with OVCAR-4 ovarian. Particulars: 10 µM.

Structures are written as SMILES. About 83,000 compounds went through this panel and 20% of them were active in at least one assay; those are over-represented in the sample as a whole.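 Interpretation: 100, growth as untreated; towards 0, rising growth inhibition; 0, no net growth; 0 to -100, cell death. Compounds scoring below 10 were considered active.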 A number with no mark means an inactive call. Active and inactive are the calls of the source.

9 compounds from PubChem BioAssay (NCI) can be followed below.

Turning to `Cc1cc(C)c(S(=O)(=O)/N=c2/n(-c3ccccc3)nc3n2CCN3C2=NCCN2)c(C)c1`, the growth in assay [1] is 104%; in assay [2] it was 83%; in [3], 79.8%; in assay [4] it was 61.2%; in assay [5] it was 92.5%; in assay [6], 61.8%. Besides, the growth in [7] is 83.7%; in assay [8] it was 66.2%; in assay [9], 39.9%; in assay [10], 76%; in [11], 86.7%; in assay [12], 86.5%. Also, the growth in assay [13] is 83.2%; in [14] it was 65.5%; in assay [15], 88.7%; in assay [16], 79.3%; in assay [17] it was 89.1%.

As to `Cc1ccc(NCCN2CCCCC2)c2c(=O)c3ccccc3sc12`, the growth was 45.6% in assay [1]; 68.6% in assay [2]; 32% in [3]; -16.6% (active) in assay [4]; 15.9% in assay [18]; 38.6% in assay [19]. For the same compound, the growth is 30.2% in assay [7]; 11.4% in [8]; 15.3% in [9]; -17.1% (active) in assay [10]; 29.2% in [11]; 43.2% in assay [12]. Also, the growth in assay [20] is 56.9%; in assay [15], 58.5%; in assay [16] it was -8.32% (active); in assay [17], 42%.

Turning to `C#CCNC(=O)CC[C@@H](C)[C@H]1CC[C@H]2[C@@H]3CC[C@@H]4CC(=O)CC[C@]4(C)[C@H]3CC[C@]12C`, the growth is -57.1% [100 µM] (active) in assay [1]; -31.8% [100 µM] (active) in assay [2]; -72% [100 µM] (active) in assay [3]; -92.6% [100 µM] (active) in [4]; -86.2% [100 µM] (active) in assay [18]; -59.4% [100 µM] (active) in assay [19]. Moreover, the growth is -23.9% [100 µM] (active) in assay [6]; -34% [100 µM] (active) in assay [7]; -18.4% [100 µM] (active) in assay [8]; 24.9% [100 µM] in [9]; -32.9% [100 µM] (active) in assay [10]; -21.7% [100 µM] (active) in assay [11]. Besides, the growth in assay [12] was -45.4% [100 µM] (active); in [13], 11.3% [100 µM]; in assay [14] it was -64% [100 µM] (active); in assay [15], -72.6% [100 µM] (active); in assay [16], -28.3% [100 µM] (active); in assay [17] it was -28.7% [100 µM] (active).

Turning to `Cc1ccc(S(=O)(=O)Oc2ccc(Br)cc2Br)cc1`, the growth in [1] is 75.4%; in [2] it was 83.3%; in [3], 95.2%; in [4], 88.9%; in assay [18] it was 95.6%; in [19], 65%. Moreover, the growth in [6] is 74.3%; in [8], 47.5%; in assay [9], 22%; in assay [10], 73.3%; in assay [11], 95.1%; in assay [12], 89.5%. Besides, the growth in assay [20] is 72.4%; in assay [13], 79.4%; in assay [14], 73.3%; in assay [15], 86.9%; in [16] it was 87.7%; in [17], 62.3%.

Turning to `CCN(CC)CCCC(C)Nc1c2ccc(C)cc2nc2ccc(OC)cc12` (centres undefined), the growth was 39.2% in [1]; 42.3% in [2]; 43.3% in assay [3]; -16.5% (active) in assay [4]; 25.5% in [18]; 38% in [19]. Besides, the growth is 70.2% in assay [6]; 30.9% in assay [7]; 9.16% (active) in [8]; 4.33% (active) in assay [9]; 1.21% (active) in assay [10]; 34.3% in assay [11]. Also, the growth in assay [12] was 76.2%; in [20] it was -6.2% (active); in assay [13] it was 55.7%; in [15], 28.9%; in assay [16], 0.397% (active); in [17] it was 64%.

Consider `COc1ccc(C=C2c3ccccc3-c3ccccc32)cc1`, for which the growth in assay [1] is 54.9%; in assay [2] it was 66.8%; in [3] it was 61.6%; in [4], 54.3%; in assay [18] it was 58.4%; in [19] it was 49%. In addition, the growth in [6] was 15.7%; in assay [7], 57.7%; in [8] it was 52.3%; in [9], 23.4%; in [10], 68.2%; in assay [11] it was 67.1%. Moreover, the growth in assay [12] was 92.4%; in assay [20], 80.2%; in assay [13], 60.6%; in assay [14], 58.3%; in assay [15], 18%; in assay [16], 56.3%. Besides, the growth in assay [17] was 20.2%.

In the case of `CNc1cc(C(=O)O)nc(NC)n1`, the growth in [1] was 103%; in assay [2] it was 97.1%; in assay [3] it was 95.1%; in [4] it was 88.4%; in assay [18] it was 99.9%; in assay [19] it was 98.4%. The growth in [6] is 79.7%; in assay [7], 100%; in assay [8] it was 101%; in [9] it was 107%; in [10], 103%; in assay [11] it was 101%. The growth was 92.1% in [12]; 97.6% in assay [20]; 109% in [13]; 99.1% in [14]; 94.7% in assay [16]; 99.4% in assay [17].

Regarding `CC[C@@](C)(NC(=O)[C@H](C)NC(=O)CCNC(=O)C(C)(C)NC(=O)[C@H](C)NC(=O)[C@@H]1CCCN1C(=O)[C@@](C)(CC)NC(=O)[C@H](Cc1ccccc1)NC(=O)C1CCCN1C(=O)C(C)(C)NC(=O)C1CCCN1C(=O)C(C)(C)NC(C)=O)C(=O)NCCC(=O)N[C@@H](CC(C)C)C(=O)NC(C)(C)C(=O)NCCC(=O)N[C@@H](CC(C)C)C(=O)NC(C)(C)C(=O)NC(C)(C)C(=O)N[C@@H](CC(C)C)C(=O)NCCC(=O)NCO` (some centres undefined), the growth in [1] was -89% (active); in assay [2], -100% (active); in assay [3], -76.7% (active); in assay [4], -90.7% (active); in [18], -90.1% (active); in assay [6], -97.4% (active). Also, the growth in assay [7] was -61.1% (active); in assay [8], -61.1% (active); in assay [9], -50.9% (active); in assay [10] it was -55.5% (active); in assay [11] it was -82% (active); in assay [12] it was -87.6% (active). Also, the growth in assay [20] is -96.5% (active); in assay [14] it was -71.9% (active); in assay [15] it was -100% (active); in assay [16], -60.6% (active); in assay [17], -93.3% (active).

`CC1(C)S[C@@H]2[C@H](NC(=O)[C@H](C(=O)O)c3cccs3)C(=O)N2[C@H]1C(=O)O`: the growth in [1] is 98.2%; in assay [2], 93.1%; in assay [3], 104%; in [4] it was 85.6%; in [18] it was 95.2%; in assay [19], 93.2%. Moreover, the growth in [6] is 118%; in [7], 105%; in [8], 125%; in assay [9] it was 102%; in assay [10], 117%; in assay [11], 98.7%. The growth was 100% in [12]; 112% in assay [20]; 105% in assay [13]; 109% in assay [14]; 111% in [15]; 102% in assay [17].
